Records with an inconclusive call do not appear. The source made the active and inactive calls. Rule for the calls, unless noted: active = hit-call score of the fitted dose curve at least 0.9, where 1 is the maximum; inactive = score below 0.9.
Legend:
[1] = biological target: human Vitamin D Receptor (VDR), VDR (gene 7421) (UniProt P11473); experiment: ATG_VDR_TRANS: Attagene TRANS-FACTORIAL HepG2 Assay for human Vitamin D Receptor (VDR) (AID 2283022; active = hit-call score of the fitted dose curve at least 0.9, where 1 is the maximum)
Chain of human Vitamin D Receptor (VDR), VDR (gene 7421) (P11473 whole entry, looked up, the tested form may be a part): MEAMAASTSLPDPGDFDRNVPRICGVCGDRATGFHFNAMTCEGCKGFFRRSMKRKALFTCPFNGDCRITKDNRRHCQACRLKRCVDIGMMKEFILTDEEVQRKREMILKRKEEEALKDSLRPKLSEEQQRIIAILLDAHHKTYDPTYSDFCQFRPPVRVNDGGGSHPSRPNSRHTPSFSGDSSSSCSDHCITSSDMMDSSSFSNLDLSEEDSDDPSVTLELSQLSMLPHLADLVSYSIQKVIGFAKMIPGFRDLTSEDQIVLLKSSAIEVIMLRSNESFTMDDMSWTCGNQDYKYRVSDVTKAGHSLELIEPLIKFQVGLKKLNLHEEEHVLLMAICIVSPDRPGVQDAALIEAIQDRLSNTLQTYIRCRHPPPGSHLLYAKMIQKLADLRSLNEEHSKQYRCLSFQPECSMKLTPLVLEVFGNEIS
Procedure, shortened: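 Transactivation by an exogenous VDR-Gal4 chimera in transiently transfected HepG2 cells was measured as reporter transcript level 24 hours after chemical treatment. RT-PCR products were analysed by capillary electrophoresis and fitted in the positive direction relative to DMSO.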

[2] = read-out: E-selectin (Homo sapiens) (UniProt P16581); experiment: BSK_3C_Eselectin: BioMAP Diversity Plus: 3C Assay for Eselectin Biomarker Activity (AID 2283015); conditions: primary human endothelial cells (HUVEC); actives raise or lower the signal;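 for outcome: cell surface E-selectin protein quantified by ELISA 24 h after dosing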
Procedure, shortened: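 E-selectin ELISA readout, fitted bidirectionally relative to DMSO, taken 24 h post-dosing in HUVEC cultures of the 3C system. Overt cytotoxicity tracked with sulforhodamine B staining of parallel wells.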

[3] = read-out: Interleukin-1 alpha (IL1a), IL1A (gene 3552); experiment: BSK_BE3C_IL1a: BioMAP Diversity Plus: BE3C Assay for Interleukin-1 alpha (IL1a) Biomarker Activity (AID 2283016); conditions: primary human bronchial epithelial cells; actives raise or lower the signal
Procedure, shortened: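 Human primary bronchial epithelial cells (BE3C system) were dosed with compound and IL-1a measured by ELISA 24 h later. Activity was fitted bidirectionally against DMSO baseline; cytotoxicity was tracked in parallel cultures by SRB total-protein staining.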

[4] = read-out: Monocyte Chemoattractant Protein-1 (MCP1), CCL2 (gene 6347); experiment: BSK_3C_MCP1: BioMAP Diversity Plus: 3C Assay for Monocyte Chemoattractant Protein-1 (MCP1) Biomarker Activity (AID 2283017); conditions: primary human endothelial cells (HUVEC); actives raise or lower the signal
Procedure, shortened: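 MCP-1 was measured by ELISA 24 h after dosing in primary HUVEC 3C cultures and fitted in both directions relative to DMSO; cytotoxicity was checked by SRB total-protein staining in parallel wells.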

[5] = read-out: Monocyte Chemoattractant Protein-1 (MCP1), CCL2 (gene 6347); experiment: BSK_4H_MCP1: BioMAP Diversity Plus: 4H Assay for Monocyte Chemoattractant Protein-1 (MCP1) Biomarker Activity (AID 2283018); conditions: primary human endothelial cells (HUVEC); actives raise or lower the signal
Procedure, shortened: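 Human umbilical vein endothelial cells (4H system) dosed with chemical; MCP-1 measured by ELISA 24 h after dosing. Bidirectional curve fitting against DMSO negative control as baseline; parallel SRB total-protein staining tracks overt cytotoxicity.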

[6] = read-out: Human Leukocyte Antigen - DR isotype (HLADR), HLA-DRA (gene 3122); experiment: BSK_3C_HLADR: BioMAP Diversity Plus: 3C Assay for Human Leukocyte Antigen - DR isotype (HLADR) Biomarker Activity (AID 2283019); conditions: primary human endothelial cells (HUVEC); actives raise or lower the signal;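 for outcome: ELISA of cell-surface HLA-DR on HUVEC 24 h after dosing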
Procedure, shortened: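 Bidirectional fitting against DMSO was applied to the HLA-DR ELISA signal from human umbilical vein endothelial cells, 24 h post-dose. Cytotoxicity came from parallel SRB total-protein staining; 3C proliferation was counted by SRB at 48 h.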

[7] = read-out: Monokine induced gamma interferon (MIG), CXCL9 (gene 4283); experiment: BSK_3C_MIG: BioMAP Diversity Plus: 3C Assay for Monokine induced gamma interferon (MIG) Biomarker Activity (AID 2283021); conditions: primary human endothelial cells (HUVEC); actives raise or lower the signal;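 for AC50: MIG protein level measured by immunoassay in the treated endothelial cultures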
Procedure, shortened: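 Primary human umbilical vein endothelial cells in the 3C system were exposed to chemical for 24 h, after which MIG was quantified by ELISA. Activity was fitted bidirectionally against DMSO as negative control and baseline.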

[8] = read-out: Matrix Metallopeptidase 1 (MMP1), MMP1 (gene 4312); experiment: BSK_BE3C_MMP1: BioMAP Diversity Plus: BE3C Assay for Matrix Metallopeptidase 1 (MMP1) Biomarker Activity (AID 2283024); conditions: primary human bronchial epithelial cells; actives raise or lower the signal
Procedure, shortened: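 Primary human bronchial epithelial cells were dosed with test chemicals, and MMP1 levels were measured by ELISA 24 h later. Data were fitted bidirectionally against DMSO as the negative control and activity baseline.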

[9] = BSK_3C_Vis: BioMAP Diversity Plus: 3C Assay for Morphology Visualization (AID 2283025); conditions: primary human endothelial cells (HUVEC);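 note: fitted both ways so gain or loss versus DMSO counts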
Procedure, shortened: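 Human umbilical vein endothelial cells in the 3C system were imaged by light microscopy 24 h after chemical dosing to record cell morphology. Activity was fitted bidirectionally against DMSO as negative control and baseline; the endpoint serves as a background control.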

[10] = read-out: Pselectin, SELP (gene 6403); experiment: BSK_4H_Pselectin: BioMAP Diversity Plus: 4H Assay for Pselectin Biomarker Activity (AID 2283026); conditions: primary human endothelial cells (HUVEC); actives raise or lower the signal
Procedure, shortened: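 Primary human umbilical vein endothelial cells were exposed to test chemical for 24 h, then cell-surface P-selectin was quantified by ELISA. Activity was fitted bidirectionally against DMSO as negative control and baseline.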

[11] = BSK_4H_SRB: Viability Assessment in the BioMAP Diversity Plus: 4H Assay (AID 2283027); conditions: primary human endothelial cells (HUVEC);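 note: cells exposed to compound for 24 h before staining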;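 for AC50: curves fitted both ways versus DMSO so AC50 may be loss or gain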
Procedure, shortened: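 Human umbilical vein endothelial cells, 24 h after chemical dosing; total protein measured by 0.1% sulforhodamine B staining after 10% TCA fixation, read at 560 nm. Bidirectional fitting against DMSO.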

[12] = BSK_BE3C_SRB: Viability Assessment in the BioMAP Diversity Plus: BE3C Assay (AID 2283028); conditions: primary human bronchial epithelial cells;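 for AC50: fitted both ways so AC50 may mark signal gain or loss versus DMSO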
Procedure, shortened: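 Cytotoxicity read-out: SRB (0.1%) staining of TCA-fixed (10%) human lung bronchial epithelial cells, absorbance 560 nm, 24 h post-dosing. Curves fitted both directions relative to DMSO.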

[13] = read-out: Thrombomodulin, THBD (gene 7056); experiment: BSK_3C_Thrombomodulin: BioMAP Diversity Plus: 3C Assay for Thrombomodulin Biomarker Activity (AID 2283029); conditions: primary human endothelial cells (HUVEC); actives raise or lower the signal
Procedure, shortened: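 Primary human umbilical vein endothelial cells (3C system) were exposed to chemical for 24 h, then thrombomodulin levels were measured by ELISA. Activity was fitted bidirectionally against the DMSO negative control as baseline.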

[14] = read-out: Urokinase-type plasminogen activator receptor (uPAR), PLAUR (gene 5329); experiment: BSK_4H_uPAR: BioMAP Diversity Plus: 4H Assay for Urokinase-type plasminogen activator receptor (uPAR) Biomarker Activity (AID 2283030); conditions: primary human endothelial cells (HUVEC); actives raise or lower the signal
Procedure, shortened: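 uPAR level read by ELISA on HUVEC cultures (BioMAP 4H) 24 h post-dosing, analyzed for gain or loss relative to DMSO. Parallel SRB staining assessed overt cytotoxicity.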

[15] = read-out: Human Leukocyte Antigen - DR isotype (HLADR), HLA-DRA (gene 3122); experiment: BSK_BE3C_HLADR: BioMAP Diversity Plus: BE3C Assay for Human Leukocyte Antigen - DR isotype (HLADR) Biomarker Activity (AID 2283032); conditions: primary human bronchial epithelial cells; actives raise or lower the signal
Procedure, shortened: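 Human primary bronchial epithelial cells in the BE3C system were exposed to chemicals for 24 h, after which HLA-DR levels were quantified by ELISA. Activity was fitted bidirectionally, gain or loss of signal, against DMSO as negative control and baseline.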

[16] = read-out: Vascular cell adhesion molecule 1 (VCAM1), VCAM1 (gene 7412); experiment: BSK_4H_VCAM1: BioMAP Diversity Plus: 4H Assay for Vascular cell adhesion molecule 1 (VCAM1) Biomarker Activity (AID 2283033); conditions: primary human endothelial cells (HUVEC); actives raise or lower the signal;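 for outcome: cell-surface VCAM-1 protein measured by ELISA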
Procedure, shortened: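 Primary human umbilical vein endothelial cells were exposed to chemicals for 24 h, after which VCAM-1 was quantified by ELISA. Responses were fitted bidirectionally against DMSO as negative control and activity baseline.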

[17] = read-out: Interferon-gamma inducible Protein 10 (IP10), CXCL10 (gene 3627); experiment: BSK_BE3C_IP10: BioMAP Diversity Plus: BE3C Assay for Interferon-gamma inducible Protein 10 (IP10) Biomarker Activity (AID 2283034); conditions: primary human bronchial epithelial cells; actives raise or lower the signal
Procedure, shortened: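 Human primary bronchial epithelial cells were exposed to chemicals for 24 hours, after which IP-10 levels were measured by ELISA. Data were fitted bidirectionally against DMSO, which served as the negative control and activity baseline.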

[18] = BSK_3C_SRB: Viability Assessment in the BioMAP Diversity Plus: 3C Assay (AID 2283023); conditions: primary human endothelial cells (HUVEC);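 note: fitted both ways against DMSO so a hit may be signal rise or drop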
Procedure, shortened: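 Cytotoxicity readout in parallel HUVEC 3C cultures: after 24 h compound exposure, cells fixed with 10% TCA, stained with 0.1% SRB and read at 560 nm. Gain or loss relative to DMSO fitted.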

[19] = read-out: Vascular endothelial growth factor receptor 2 (Homo sapiens) (UniProt P35968); experiment: BSK_4H_VEGFRII: BioMAP Diversity Plus: 4H Assay for Vascular endothelial growth factor receptor 2 (VEGFR2) Biomarker Activity (AID 2283031); conditions: primary human endothelial cells (HUVEC); actives raise or lower the signal
Procedure, shortened: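 Measured by ELISA after 24 h of compound treatment: VEGFR2 on primary human umbilical vein endothelial cells, fitted in both directions relative to DMSO. Parallel cultures received SRB staining (560 nm) for overt cytotoxicity.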

[20] = read-out: Interleukin-8 (IL8), CXCL8 (gene 3576); experiment: BSK_3C_IL8: BioMAP Diversity Plus: 3C Assay for Interleukin-8 (IL8) Biomarker Activity (AID 2283020); conditions: primary human endothelial cells (HUVEC); actives raise or lower the signal
Procedure, shortened: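 Primary human umbilical vein endothelial cells (3C system) were exposed to test chemical for 24 h, then IL-8 was quantified by ELISA. Responses were fitted bidirectionally against DMSO vehicle as baseline.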

Chain of E-selectin (Homo sapiens) (P16581 whole entry, looked up): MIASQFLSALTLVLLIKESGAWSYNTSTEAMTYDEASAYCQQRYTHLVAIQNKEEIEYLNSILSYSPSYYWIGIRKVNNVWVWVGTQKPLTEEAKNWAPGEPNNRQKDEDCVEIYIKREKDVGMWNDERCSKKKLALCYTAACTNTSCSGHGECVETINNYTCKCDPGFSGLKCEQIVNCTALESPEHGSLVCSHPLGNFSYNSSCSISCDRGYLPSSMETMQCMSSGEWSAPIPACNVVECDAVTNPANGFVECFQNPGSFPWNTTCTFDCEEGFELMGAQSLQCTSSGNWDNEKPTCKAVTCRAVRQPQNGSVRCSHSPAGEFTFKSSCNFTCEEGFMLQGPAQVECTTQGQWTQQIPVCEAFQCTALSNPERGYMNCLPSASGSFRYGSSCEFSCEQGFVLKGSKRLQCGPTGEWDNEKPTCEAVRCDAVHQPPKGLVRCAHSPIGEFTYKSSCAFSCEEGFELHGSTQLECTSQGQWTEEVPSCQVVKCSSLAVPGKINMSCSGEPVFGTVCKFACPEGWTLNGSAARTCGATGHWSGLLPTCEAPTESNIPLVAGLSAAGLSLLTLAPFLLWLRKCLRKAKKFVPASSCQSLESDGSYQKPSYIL

CCC(C)c1cccc(C(C)CC)c1O (stereo unspecified)
outcome [1]: inactive

Nc1cccc2ccccc12
outcome [2]: inactive | outcome [3]: inactive | outcome [4]: inactive | outcome [5]: inactive | outcome [6]: inactive | outcome [7]: inactive | outcome [8]: inactive | outcome [9]: inactive | outcome [10]: inactive | outcome [11]: inactive | outcome [12]: inactive | outcome [13]: inactive | outcome [14]: inactive | outcome [15]: inactive | outcome [16]: inactive | AC50 [17]: 20 µM (active)

ClCc1cccnc1
outcome [1]: inactive

CC(C)c1ccc(CO)cc1
outcome [2]: inactive | outcome [3]: inactive | outcome [4]: inactive | outcome [5]: inactive | outcome [6]: inactive | outcome [7]: inactive | outcome [1]: inactive | outcome [18]: inactive | outcome [8]: inactive | outcome [9]: inactive | outcome [10]: inactive | outcome [11]: inactive | outcome [12]: inactive | outcome [13]: inactive | outcome [14]: inactive | outcome [19]: inactive | outcome [15]: inactive | outcome [16]: inactive | outcome [17]: inactive

C(=NC1CCCCC1)=NC1CCCCC1
AC50 [2]: 20 µM (active) | AC50 [3]: 20 µM (active) | AC50 [5]: 3.82 µM (active) | AC50 [6]: 10.2 µM (active) | AC50 [20]: 20 µM (active) | AC50 [7]: 28.7 µM (active) | outcome [1]: inactive | AC50 [18]: 8.96 µM (active) | AC50 [8]: 36.5 µM (active) | AC50 [9]: 37.3 µM (active) | AC50 [10]: 5.42 µM (active) | AC50 [11]: 5.35 µM (active) | AC50 [12]: 33.4 µM (active) | outcome [13]: inactive | AC50 [14]: 8.81 µM (active) | AC50 [15]: 20 µM (active) | AC50 [16]: 7.64 µM (active) | AC50 [17]: 20 µM (active)

CCCCCCCCc1ccc(O)cc1
AC50 [2]: 31.7 µM (active) | AC50 [3]: 32.6 µM (active) | AC50 [4]: 34.1 µM (active) | AC50 [5]: 20.1 µM (active) | AC50 [6]: 31.5 µM (active) | AC50 [7]: 36 µM (active) | outcome [1]: inactive | AC50 [18]: 31.2 µM (active) | AC50 [8]: 31.7 µM (active) | AC50 [9]: 39.3 µM (active) | AC50 [10]: 25.6 µM (active) | AC50 [11]: 34.3 µM (active) | AC50 [12]: 34.9 µM (active) | AC50 [13]: 34.3 µM (active) | AC50 [14]: 37.2 µM (active) | AC50 [15]: 33 µM (active) | AC50 [16]: 33.2 µM (active) | AC50 [17]: 31.9 µM (active)

CC1(C)Cc2cccc(O)c2O1
outcome [2]: inactive | outcome [3]: inactive | outcome [4]: inactive | outcome [5]: inactive | outcome [6]: inactive | outcome [7]: inactive | outcome [18]: inactive | outcome [8]: inactive | outcome [9]: inactive | outcome [10]: inactive | outcome [11]: inactive | outcome [12]: inactive | outcome [13]: inactive | outcome [14]: inactive | outcome [19]: inactive | outcome [15]: inactive | outcome [16]: inactive | outcome [17]: inactive

— PubChem BioAssay (EPA / NIEHS)
